# Experiments:
# Assay in all cases: DAPPL (digital affinity profiling via proximity ligation, sequencing); 10 mM Tris-HCl pH 7.5, 50 mM NaCl, 1 mM DTT, 4% glycerol, room temperature, 30 min; GST-TFs on glutathione beads, 16-mer random dsDNA library, 0.1% formaldehyde crosslink after washing; high values mean tight binding
# FEV = molecular target: T1, FEV (Homo sapiens, UniProt Q99581 1-238); settings: protein: recombinant; tags: N-terminal GST; dsDNA, one strand shown
# T1 sequence: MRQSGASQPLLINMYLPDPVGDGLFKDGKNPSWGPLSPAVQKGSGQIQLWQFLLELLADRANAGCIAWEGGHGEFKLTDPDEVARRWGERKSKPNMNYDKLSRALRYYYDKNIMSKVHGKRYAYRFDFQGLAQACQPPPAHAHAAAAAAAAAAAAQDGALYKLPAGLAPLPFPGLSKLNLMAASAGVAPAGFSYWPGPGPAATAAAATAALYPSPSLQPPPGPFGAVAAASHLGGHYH
# Method in brief: (§1)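 In yeast, human transcription factors were expressed with a GST fusion, then pulled down on glutathione beads and given DNA barcodes. Pooled with a tag-only sample, they were exposed to 200 nmole of a 16-mer random double-stranded DNA library (Tris/NaCl/DTT/glycerol buffer, room temperature, 30 min), washed, crosslinked with 0.1% formaldehyde, proximity-ligated using BsaI/T4 ligase for 1 h at 37 °C, PCR-amplified and read on an Illumina NextSeq500. Each hexamer's frequency of reads for a factor, divided by the matching frequency for the tag-only sample, gives the binding signal.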
# ETV5 = ETV5 (Homo sapiens, UniProt P41161 1-510); settings: protein: recombinant; tags: N-terminal GST; dsDNA, one strand shown
# Method in brief: as §1
# HSF1 = HSF1 (Homo sapiens, UniProt Q00613 1-529); settings: protein: recombinant; tags: N-terminal GST; chain copies: 3; dsDNA, one strand shown
# Method in brief: as §1
# SPIC = molecular target: T2, SPIC (Homo sapiens, UniProt Q8N5J4 1-248); settings: protein: recombinant; tags: N-terminal GST; dsDNA, one strand shown
# T2 sequence: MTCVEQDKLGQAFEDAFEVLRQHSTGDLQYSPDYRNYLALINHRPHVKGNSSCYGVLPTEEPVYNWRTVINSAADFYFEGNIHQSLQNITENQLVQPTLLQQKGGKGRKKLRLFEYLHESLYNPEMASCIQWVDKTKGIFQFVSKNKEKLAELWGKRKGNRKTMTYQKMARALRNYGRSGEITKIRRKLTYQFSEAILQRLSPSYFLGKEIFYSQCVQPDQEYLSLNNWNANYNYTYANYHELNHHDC
# Method in brief: as §1
# ELF4 = ELF4 (Homo sapiens, UniProt Q99607 1-663); settings: protein: recombinant; tags: N-terminal GST; dsDNA, one strand shown
# Method in brief: as §1
# ELK4 = molecular target: T3, ELK4 (Homo sapiens, UniProt P28324-2 1-405); settings: protein: recombinant; tags: N-terminal GST; dsDNA, one strand shown
# T3 sequence: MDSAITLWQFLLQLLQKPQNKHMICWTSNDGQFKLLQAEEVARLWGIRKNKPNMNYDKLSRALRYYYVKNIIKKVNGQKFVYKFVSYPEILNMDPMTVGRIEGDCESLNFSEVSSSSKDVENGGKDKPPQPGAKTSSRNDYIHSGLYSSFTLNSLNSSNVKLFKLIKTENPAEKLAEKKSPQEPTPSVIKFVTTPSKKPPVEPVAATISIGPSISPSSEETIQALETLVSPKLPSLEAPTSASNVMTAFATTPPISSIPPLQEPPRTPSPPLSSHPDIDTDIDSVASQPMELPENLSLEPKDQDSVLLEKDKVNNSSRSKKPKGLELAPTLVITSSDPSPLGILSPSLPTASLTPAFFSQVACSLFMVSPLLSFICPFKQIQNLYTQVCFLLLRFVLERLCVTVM
# Method in brief: as §1
# ETV2 = molecular target: T4, ETV2 (Homo sapiens, UniProt O00321 1-342); settings: protein: recombinant; tags: N-terminal GST; dsDNA, one strand shown
# T4 sequence: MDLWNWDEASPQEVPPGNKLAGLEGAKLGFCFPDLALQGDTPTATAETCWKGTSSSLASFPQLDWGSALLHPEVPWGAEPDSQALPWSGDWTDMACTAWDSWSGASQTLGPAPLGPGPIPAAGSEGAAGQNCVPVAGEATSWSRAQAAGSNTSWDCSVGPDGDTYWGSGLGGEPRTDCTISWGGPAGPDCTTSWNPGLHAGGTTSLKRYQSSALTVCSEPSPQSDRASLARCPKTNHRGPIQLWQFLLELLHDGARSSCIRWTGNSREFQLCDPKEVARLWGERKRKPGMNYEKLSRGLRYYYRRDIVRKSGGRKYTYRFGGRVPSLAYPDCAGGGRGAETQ
# Method in brief: as §1
# ELF3 = molecular target: T5, ELF3 (Homo sapiens, UniProt P78545 1-371); settings: protein: recombinant; tags: N-terminal GST; dsDNA, one strand shown
# T5 sequence: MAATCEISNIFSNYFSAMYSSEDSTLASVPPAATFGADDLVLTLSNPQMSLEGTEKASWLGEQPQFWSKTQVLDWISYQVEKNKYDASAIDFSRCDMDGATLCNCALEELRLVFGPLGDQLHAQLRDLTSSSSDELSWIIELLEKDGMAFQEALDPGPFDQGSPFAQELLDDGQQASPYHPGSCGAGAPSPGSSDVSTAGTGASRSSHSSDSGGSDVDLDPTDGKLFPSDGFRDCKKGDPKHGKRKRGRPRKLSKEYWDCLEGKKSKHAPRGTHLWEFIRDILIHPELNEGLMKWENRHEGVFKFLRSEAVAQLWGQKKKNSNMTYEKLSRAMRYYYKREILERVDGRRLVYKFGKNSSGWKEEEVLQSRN
# Method in brief: as §1
# CRX = CRX (Homo sapiens, UniProt O43186 1-299); settings: protein: recombinant; tags: N-terminal GST; dsDNA, one strand shown
# Method in brief: as §1
# ETV1 = ETV1 (Homo sapiens, UniProt P50549 1-477); settings: protein: recombinant; tags: N-terminal GST; dsDNA, one strand shown
# Method in brief: as §1
# ERF = molecular target: T6, ERF (Homo sapiens, UniProt P50548 1-548); settings: protein: recombinant; tags: N-terminal GST; dsDNA, one strand shown
# T6 sequence: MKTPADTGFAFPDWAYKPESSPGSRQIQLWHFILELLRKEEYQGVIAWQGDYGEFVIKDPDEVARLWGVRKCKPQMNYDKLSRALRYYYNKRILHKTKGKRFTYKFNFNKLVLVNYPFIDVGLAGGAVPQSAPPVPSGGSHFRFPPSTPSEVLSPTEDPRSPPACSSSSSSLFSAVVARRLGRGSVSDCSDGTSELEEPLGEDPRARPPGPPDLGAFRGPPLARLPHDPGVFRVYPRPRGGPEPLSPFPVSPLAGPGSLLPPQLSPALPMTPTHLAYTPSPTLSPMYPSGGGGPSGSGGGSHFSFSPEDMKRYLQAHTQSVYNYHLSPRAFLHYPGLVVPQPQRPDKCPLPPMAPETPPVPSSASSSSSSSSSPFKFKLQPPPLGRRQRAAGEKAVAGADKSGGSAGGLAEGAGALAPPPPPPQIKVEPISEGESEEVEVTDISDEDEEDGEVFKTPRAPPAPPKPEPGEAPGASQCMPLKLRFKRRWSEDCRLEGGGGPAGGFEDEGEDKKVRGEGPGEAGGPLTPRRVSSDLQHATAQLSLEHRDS
# Method in brief: as §1
# ETV3L = molecular target: T7, ETV3L (Homo sapiens, UniProt Q6ZN32 1-361); settings: protein: recombinant; tags: N-terminal GST; dsDNA, one strand shown
# T7 sequence: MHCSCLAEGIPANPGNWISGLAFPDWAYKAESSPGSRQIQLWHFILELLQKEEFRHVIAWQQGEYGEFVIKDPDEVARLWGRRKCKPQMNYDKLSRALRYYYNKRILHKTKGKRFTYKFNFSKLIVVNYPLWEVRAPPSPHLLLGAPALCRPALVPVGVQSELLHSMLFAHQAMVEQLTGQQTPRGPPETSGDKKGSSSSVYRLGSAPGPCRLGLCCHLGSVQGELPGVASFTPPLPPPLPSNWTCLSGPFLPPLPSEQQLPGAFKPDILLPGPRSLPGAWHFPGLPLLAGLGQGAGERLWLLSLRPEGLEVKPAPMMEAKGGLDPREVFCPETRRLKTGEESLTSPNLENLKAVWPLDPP
# Method in brief: as §1
# ETS2 = molecular target: T8, ETS2 (Homo sapiens, UniProt P15036 1-469); settings: protein: recombinant; tags: N-terminal GST; dsDNA, one strand shown
# T8 sequence: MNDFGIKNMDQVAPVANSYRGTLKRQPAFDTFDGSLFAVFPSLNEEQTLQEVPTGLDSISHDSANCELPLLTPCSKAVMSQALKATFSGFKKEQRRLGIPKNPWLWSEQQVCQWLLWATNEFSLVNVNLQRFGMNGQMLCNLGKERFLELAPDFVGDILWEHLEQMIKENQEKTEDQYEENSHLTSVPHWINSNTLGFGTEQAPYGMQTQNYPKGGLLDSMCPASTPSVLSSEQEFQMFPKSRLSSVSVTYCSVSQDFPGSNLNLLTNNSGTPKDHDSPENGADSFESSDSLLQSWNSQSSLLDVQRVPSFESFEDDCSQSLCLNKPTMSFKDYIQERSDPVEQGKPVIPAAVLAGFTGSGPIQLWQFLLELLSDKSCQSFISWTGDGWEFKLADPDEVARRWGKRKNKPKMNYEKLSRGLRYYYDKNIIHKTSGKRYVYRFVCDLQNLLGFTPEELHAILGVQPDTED
# Method in brief: as §1
# SPDEF = molecular target: T9, SPDEF (Homo sapiens, UniProt O95238 1-335); settings: protein: recombinant; tags: N-terminal GST; dsDNA, one strand shown
# T9 sequence: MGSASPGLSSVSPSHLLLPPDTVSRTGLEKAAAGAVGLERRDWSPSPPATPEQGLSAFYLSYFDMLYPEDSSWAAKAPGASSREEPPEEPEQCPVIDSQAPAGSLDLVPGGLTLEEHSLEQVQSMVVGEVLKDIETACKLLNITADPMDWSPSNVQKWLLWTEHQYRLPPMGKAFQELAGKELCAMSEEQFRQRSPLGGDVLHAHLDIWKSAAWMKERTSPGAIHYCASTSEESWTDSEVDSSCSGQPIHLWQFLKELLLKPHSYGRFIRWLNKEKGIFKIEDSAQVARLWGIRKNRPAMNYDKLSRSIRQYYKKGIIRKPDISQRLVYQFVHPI
# Method in brief: as §1
# ETV7 = molecular target: T10, ETV7 (Homo sapiens, UniProt Q9Y603 1-341); settings: protein: recombinant; tags: N-terminal GST; dsDNA, one strand shown
# T10 sequence: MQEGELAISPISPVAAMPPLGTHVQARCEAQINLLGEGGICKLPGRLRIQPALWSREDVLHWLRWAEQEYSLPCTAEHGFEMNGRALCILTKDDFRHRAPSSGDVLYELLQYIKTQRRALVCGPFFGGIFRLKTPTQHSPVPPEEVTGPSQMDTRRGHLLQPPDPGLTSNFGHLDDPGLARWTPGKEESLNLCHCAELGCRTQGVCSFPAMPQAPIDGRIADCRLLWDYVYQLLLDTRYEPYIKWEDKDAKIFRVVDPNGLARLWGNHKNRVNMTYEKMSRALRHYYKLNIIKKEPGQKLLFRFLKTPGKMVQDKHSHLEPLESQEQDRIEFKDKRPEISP
# Method in brief: as §1
# ELF5 = molecular target: T11, ELF5 (Homo sapiens, UniProt Q9UKW6-2 1-255); settings: protein: recombinant; tags: N-terminal GST; dsDNA, one strand shown
# T11 sequence: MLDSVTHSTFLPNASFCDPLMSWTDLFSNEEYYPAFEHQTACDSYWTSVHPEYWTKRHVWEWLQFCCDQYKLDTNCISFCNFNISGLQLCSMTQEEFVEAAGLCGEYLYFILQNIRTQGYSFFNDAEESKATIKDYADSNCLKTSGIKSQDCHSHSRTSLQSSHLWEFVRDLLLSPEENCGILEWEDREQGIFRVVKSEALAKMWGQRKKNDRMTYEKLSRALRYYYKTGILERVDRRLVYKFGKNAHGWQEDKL
# Method in brief: as §1
# ETV3 = molecular target: T12, ETV3 (Homo sapiens, UniProt P41162-2 1-143); settings: protein: recombinant; tags: N-terminal GST; dsDNA, one strand shown
# T12 sequence: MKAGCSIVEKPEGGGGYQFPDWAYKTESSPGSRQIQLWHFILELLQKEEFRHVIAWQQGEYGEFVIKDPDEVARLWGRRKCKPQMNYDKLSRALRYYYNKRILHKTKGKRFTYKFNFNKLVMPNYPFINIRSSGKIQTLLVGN
# Method in brief: as §1
# ETV6 = ETV6 (Homo sapiens, UniProt P41212 1-452); settings: protein: recombinant; tags: N-terminal GST; dsDNA, one strand shown
# Method in brief: as §1
# Sequence of HSF1 (Q00613 whole entry): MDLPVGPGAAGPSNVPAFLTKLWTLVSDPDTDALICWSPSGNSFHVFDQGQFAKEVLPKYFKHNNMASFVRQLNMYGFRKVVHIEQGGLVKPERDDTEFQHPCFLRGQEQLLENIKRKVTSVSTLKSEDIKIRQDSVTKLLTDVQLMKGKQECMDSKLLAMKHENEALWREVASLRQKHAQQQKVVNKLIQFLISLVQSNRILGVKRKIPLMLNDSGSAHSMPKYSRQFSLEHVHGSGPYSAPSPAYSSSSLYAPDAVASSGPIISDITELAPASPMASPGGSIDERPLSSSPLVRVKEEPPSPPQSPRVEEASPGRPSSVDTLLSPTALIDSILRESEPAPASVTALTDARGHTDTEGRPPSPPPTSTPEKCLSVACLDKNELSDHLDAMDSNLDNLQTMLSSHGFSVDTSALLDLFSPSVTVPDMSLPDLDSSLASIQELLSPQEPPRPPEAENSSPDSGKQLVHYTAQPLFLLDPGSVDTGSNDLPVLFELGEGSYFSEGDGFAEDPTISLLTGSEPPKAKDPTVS
# Sequence of ELF4 (Q99607 whole entry): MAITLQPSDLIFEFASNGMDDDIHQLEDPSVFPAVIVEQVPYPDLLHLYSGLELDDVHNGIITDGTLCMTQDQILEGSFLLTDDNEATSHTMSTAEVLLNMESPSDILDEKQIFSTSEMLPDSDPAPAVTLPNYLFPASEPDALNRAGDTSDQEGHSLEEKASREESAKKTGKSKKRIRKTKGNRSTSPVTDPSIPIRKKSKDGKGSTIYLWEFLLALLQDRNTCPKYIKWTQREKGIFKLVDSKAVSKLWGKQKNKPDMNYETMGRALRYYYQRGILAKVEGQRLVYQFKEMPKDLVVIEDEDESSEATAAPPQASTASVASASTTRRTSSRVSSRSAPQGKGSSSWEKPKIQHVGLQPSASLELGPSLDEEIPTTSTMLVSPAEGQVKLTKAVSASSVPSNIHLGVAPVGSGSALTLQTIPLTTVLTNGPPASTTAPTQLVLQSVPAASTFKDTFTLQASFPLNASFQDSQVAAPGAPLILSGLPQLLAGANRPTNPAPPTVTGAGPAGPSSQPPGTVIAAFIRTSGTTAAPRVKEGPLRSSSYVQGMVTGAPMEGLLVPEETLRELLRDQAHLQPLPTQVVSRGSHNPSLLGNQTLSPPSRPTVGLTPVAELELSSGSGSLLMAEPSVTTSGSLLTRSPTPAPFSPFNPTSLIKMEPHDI
# Sequence of ETV1 (P50549 whole entry): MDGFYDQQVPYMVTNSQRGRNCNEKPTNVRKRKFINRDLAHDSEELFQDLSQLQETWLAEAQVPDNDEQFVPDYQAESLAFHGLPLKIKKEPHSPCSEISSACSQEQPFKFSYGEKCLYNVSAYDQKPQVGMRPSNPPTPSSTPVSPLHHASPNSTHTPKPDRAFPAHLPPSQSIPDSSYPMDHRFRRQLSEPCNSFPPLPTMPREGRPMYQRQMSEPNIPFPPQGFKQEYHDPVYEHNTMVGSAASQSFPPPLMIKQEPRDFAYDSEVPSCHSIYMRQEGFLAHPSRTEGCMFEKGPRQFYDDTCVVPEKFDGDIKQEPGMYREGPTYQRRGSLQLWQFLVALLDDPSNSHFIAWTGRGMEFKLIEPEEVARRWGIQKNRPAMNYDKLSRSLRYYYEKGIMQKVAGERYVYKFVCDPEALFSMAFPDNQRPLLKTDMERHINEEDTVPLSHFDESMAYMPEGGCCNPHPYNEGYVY
# Sequence of ETV5 (P41161 whole entry): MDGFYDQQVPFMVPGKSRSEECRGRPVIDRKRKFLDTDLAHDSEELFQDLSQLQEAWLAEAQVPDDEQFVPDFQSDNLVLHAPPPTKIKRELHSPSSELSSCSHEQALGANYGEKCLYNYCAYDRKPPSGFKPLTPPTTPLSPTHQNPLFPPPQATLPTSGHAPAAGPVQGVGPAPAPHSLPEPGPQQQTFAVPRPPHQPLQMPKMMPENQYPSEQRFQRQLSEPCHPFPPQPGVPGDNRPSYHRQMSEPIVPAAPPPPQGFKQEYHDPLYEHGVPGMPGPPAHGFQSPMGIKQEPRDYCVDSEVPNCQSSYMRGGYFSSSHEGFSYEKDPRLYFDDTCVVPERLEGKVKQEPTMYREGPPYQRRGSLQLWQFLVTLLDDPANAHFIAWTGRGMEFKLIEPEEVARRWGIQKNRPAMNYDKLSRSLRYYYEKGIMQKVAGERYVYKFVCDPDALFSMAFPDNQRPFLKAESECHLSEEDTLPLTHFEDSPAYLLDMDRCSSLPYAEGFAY
# Sequence of ETV6 (P41212 whole entry): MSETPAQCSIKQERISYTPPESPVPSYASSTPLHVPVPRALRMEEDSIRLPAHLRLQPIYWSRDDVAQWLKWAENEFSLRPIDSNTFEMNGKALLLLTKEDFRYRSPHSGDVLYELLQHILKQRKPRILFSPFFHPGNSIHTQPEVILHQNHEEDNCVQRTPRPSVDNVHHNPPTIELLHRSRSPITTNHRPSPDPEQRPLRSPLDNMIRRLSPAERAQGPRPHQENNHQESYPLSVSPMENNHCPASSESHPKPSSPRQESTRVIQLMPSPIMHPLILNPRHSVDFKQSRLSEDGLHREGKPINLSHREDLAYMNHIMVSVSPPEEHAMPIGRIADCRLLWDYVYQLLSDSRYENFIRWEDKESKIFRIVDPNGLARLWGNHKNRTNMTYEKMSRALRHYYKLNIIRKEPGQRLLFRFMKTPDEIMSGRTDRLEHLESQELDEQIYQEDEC
# Sequence of CRX (O43186 whole entry): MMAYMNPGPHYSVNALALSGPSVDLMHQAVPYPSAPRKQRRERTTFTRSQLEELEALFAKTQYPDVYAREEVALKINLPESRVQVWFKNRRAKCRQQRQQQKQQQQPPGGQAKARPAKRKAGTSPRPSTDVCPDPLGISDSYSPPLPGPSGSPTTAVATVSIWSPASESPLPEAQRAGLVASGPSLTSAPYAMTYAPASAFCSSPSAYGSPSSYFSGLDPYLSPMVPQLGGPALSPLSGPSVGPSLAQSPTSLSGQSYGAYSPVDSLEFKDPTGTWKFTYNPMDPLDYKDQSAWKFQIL
sequence,measurement,setting,value
CGATTC,binding signal,FEV,"1.06 fold enrichment (6-mer frequency, TF over GST control)"
same,binding signal,ETV5,"1.19 fold enrichment (6-mer frequency, TF over GST control)"
same,binding signal,HSF1,"1.35 fold enrichment (6-mer frequency, TF over GST control)"
same,binding signal,SPIC,"1.18 fold enrichment (6-mer frequency, TF over GST control)"
same,binding signal,ELF4,"1.24 fold enrichment (6-mer frequency, TF over GST control)"
same,binding signal,ELK4,"1.28 fold enrichment (6-mer frequency, TF over GST control)"
same,binding signal,ETV2,"1.06 fold enrichment (6-mer frequency, TF over GST control)"
same,binding signal,ELF3,"1.22 fold enrichment (6-mer frequency, TF over GST control)"
same,binding signal,CRX,"1.09 fold enrichment (6-mer frequency, TF over GST control)"
same,binding signal,ETV1,"1.25 fold enrichment (6-mer frequency, TF over GST control)"
same,binding signal,ERF,"1.09 fold enrichment (6-mer frequency, TF over GST control)"
same,binding signal,ETV3L,"1.18 fold enrichment (6-mer frequency, TF over GST control)"
same,binding signal,ETS2,"1.24 fold enrichment (6-mer frequency, TF over GST control)"
same,binding signal,SPDEF,"1.13 fold enrichment (6-mer frequency, TF over GST control)"
same,binding signal,ETV7,"1.06 fold enrichment (6-mer frequency, TF over GST control)"
same,binding signal,ELF5,"1.11 fold enrichment (6-mer frequency, TF over GST control)"
same,binding signal,ETV3,"1.23 fold enrichment (6-mer frequency, TF over GST control)"
same,binding signal,ETV6,"1.11 fold enrichment (6-mer frequency, TF over GST control)"

# — PMC7862700, “An all-to-all approach to the identification of sequence-specific readers for epigenetic DNA modifications on cytosine”
